About 79,000 compounds went through this panel and 15% of them were active in at least one assay; those are over-represented in the sample as a whole. Active and inactive are the calls of the source. Rule as the data show it: active = growth inhibition above about 70%; inactive = the rest.

The text below walks through data of PubChem BioAssay (NCI).

The nature of one assay: NCI Yeast Anticancer Drug Screen. Data for the rad52 strain (AID 147).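 Also: 0% = growth of vehicle-treated control cultures.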 Conditions: S. cerevisiae rad52 mutant growth inhibition; at 33.0 µM; active compounds read high. The method in brief: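 DNA repair-defective yeast; compound exposure; growth scored against vehicle controls.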
As to `O=C(/N=N/C(=O)Oc1ccccc1)Oc1ccccc1`, the growth inhibition is -38% (inactive).

`COc1cc([C@@H]2c3cc4c(cc3[C@@H](NC(=O)NO)[C@H]3COC(=O)[C@H]23)OCO4)cc(OC)c1O`: the growth inhibition is 48% (inactive).

Take `CC1(C)CC(=O)C(/C=N/c2nc(-c3ccc(Br)cc3)cs2)=C(O)C1`: the growth inhibition is 95% (active).

In the case of `CCOC(=O)/C(=C/c1cccc(Cl)c1)N(CC)CC`, the growth inhibition was 49% (inactive).

On to `CC(C)OC(=O)NNc1cccc(Cl)c1`, for which the growth inhibition is 96% (active).

`CCC(=O)C1=C(O)c2cc(OC)ccc2CC1C(=O)OC` (stereo unspecified): the growth inhibition was 16% (inactive).

With `O=S(=O)(NC1CCCC(c2ccccc2)C1)c1ccccc1` (stereo unspecified), the growth inhibition was 10% (inactive).

Take `COc1ccc2nc3cccc([N+](=O)[O-])c3c(NCCCCCC(=O)O)c2c1`: the growth inhibition is 98% (active).

As for `CCO/C=C1\SC(=S)N(c2ccc(OCC)cc2)C1=O`, the growth inhibition is 25% (inactive).

`COc1cc(OC)c(CSCC(NC(=O)OCC2c3ccccc3-c3ccccc32)C(=O)O)c(OC)c1` (stereo unspecified): the growth inhibition is 97% (active).

With `COC(=O)c1ccccc1N=NNc1cccc(SC)c1`, the growth inhibition was 89% (active).

As for `CC1=NN(C(=O)c2ccccc2O)C(=O)/C1=C/c1ccco1`, the growth inhibition is 92% (active).

With `COc1ccccc1NC(=O)c1ccc(Cl)cc1`, the growth inhibition is 5% (inactive).

Turning to `CC(C)=CCC/C(C)=C/CN1C(=O)C=CC1=O`, the growth inhibition was 99% (active).

As for `O=C1CSC(c2ccccc2)N1c1ccc(-c2ccc(-n3c(-c4ccccc4)nc4ccccc4c3=O)cc2)cc1` (stereo unspecified), the growth inhibition is 6% (inactive).

For `N#CC1OB(O)c2ccccc21` (stereo unspecified), the growth inhibition was -5% (inactive).

Consider `O=C(NCCNCCNC(=O)c1cc(-c2ccccc2)nc2ccccc12)c1cc(-c2ccccc2)nc2ccccc12`, for which the growth inhibition was -5% (inactive).

For `Brc1ccc(B2Nc3ccccc3N2)cc1`, the growth inhibition was 42% (inactive).

`CCOP(=O)(OCC)/C(C#N)=C/c1cccc(Oc2ccccc2)c1`: the growth inhibition is 95% (active).

Staying with this assay, now noted: S. cerevisiae rad52 mutant growth inhibition; at 100.0 µM; active compounds read high.
As to `CN(C)CC(CN(C)C)C(=O)/C=C/c1ccc(Cl)cc1Cl`, the growth inhibition is 97% (active).

With `c1ccc2c(c1)ccn2CCc1c[nH]c2ccccc12`, the growth inhibition is 97% (active).

Take `Cc1ccccc1NC(=O)c1c(C)oc2c1C(=O)c1ccccc1C2=O`: the growth inhibition is 69% (inactive).

Regarding `CC(C)OC(=O)NNc1c(Cl)cc(Cl)cc1Cl`, the growth inhibition was 5% (inactive).

For `COc1ccc2nc3cccc([N+](=O)[O-])c3c(NCCNCCO)c2c1`, the growth inhibition is 96% (active).

Turning to `COc1ccc2c(c1)CCCC(Br)C2=O` (stereo unspecified), the growth inhibition was 98% (active).

Consider `CCC(OC(C)=O)C1CC(C(C)C)CCC1C` (stereo unspecified), for which the growth inhibition was 22% (inactive).

For the compound `O=S(=O)(c1cccc(C(F)(F)F)c1)N1c2ccccc2-n2cccc2C1c1cccnc1` (stereo unspecified), the growth inhibition is 91% (active).

With `c1ccc(-c2cc(C3CO3)c3ccccc3n2)cc1` (stereo unspecified), the growth inhibition is 98% (active).

For the compound `COc1ccc(/C=C2\SC(=S)N(/C=C3\C(=O)N(c4ccccc4)N=C3C)C2=O)cc1OC`, the growth inhibition was 77% (active).

In the case of `CC1=CC(=C(c2ccc(N)c(C)c2)c2ccc(N)c(C)c2)C=CC1=N`, the growth inhibition was 97% (active).

Take `CC1C(c2ccccc2)SC(=N)N1C` (stereo unspecified): the growth inhibition was -4% (inactive).

`CC(/C=C/c1ccc([N+](=O)[O-])o1)=N/N1CC(CN2CCOCC2)OC1=O` (stereo unspecified): the growth inhibition is 98% (active).

With `C=CC(C)(C)N1C(=O)C(C(C)=O)=C(O)C1Cc1c[nH]c2ccccc12` (stereo unspecified), the growth inhibition was 87% (active).

Consider `O=C1c2cccc3cccc(c23)C(=O)N1CCNCCN1C(=O)c2cccc3cccc(c23)C1=O`, for which the growth inhibition was 34% (inactive).

Consider `Cc1ccc([N+](=O)[O-])c2c(NCCC[N+](C)(C)[O-])c3ccccc3nc12`, for which the growth inhibition is 85% (active).

Take `COC(=O)C(Cc1c[nH]c2ccccc12)N1CN(C)c2ccccc2C1=O` (stereo unspecified): the growth inhibition was 99% (active).

For the compound `O=C(/N=N/C(=O)Oc1ccccc1)Oc1ccccc1`, the growth inhibition is 24% (inactive).

Take `COc1cc([C@@H]2c3cc4c(cc3[C@@H](NC(=O)NO)[C@H]3COC(=O)[C@H]23)OCO4)cc(OC)c1O`: the growth inhibition was 88% (active).

As for `CC1(C)CC(=O)C(/C=N/c2nc(-c3ccc(Br)cc3)cs2)=C(O)C1`, the growth inhibition is 97% (active).

Take `CCOC(=O)/C(=C/c1cccc(Cl)c1)N(CC)CC`: the growth inhibition is 96% (active).

In the case of `CC(C)OC(=O)NNc1cccc(Cl)c1`, the growth inhibition is 97% (active).

Take `CCC(=O)C1=C(O)c2cc(OC)ccc2CC1C(=O)OC` (stereo unspecified): the growth inhibition was 43% (inactive).

As to `O=S(=O)(NC1CCCC(c2ccccc2)C1)c1ccccc1` (stereo unspecified), the growth inhibition is 90% (active).

Take `COc1ccc2nc3cccc([N+](=O)[O-])c3c(NCCCCCC(=O)O)c2c1`: the growth inhibition was 98% (active).

For the compound `CCO/C=C1\SC(=S)N(c2ccc(OCC)cc2)C1=O`, the growth inhibition is 70% (active).

For `COc1cc(OC)c(CSCC(NC(=O)OCC2c3ccccc3-c3ccccc32)C(=O)O)c(OC)c1` (stereo unspecified), the growth inhibition was 98% (active).
